SENP8 block-1: inhibitors of human SENP8 protease; Q96LD8; purified SENP8, Z-RLRGG-aminoluciferin cleavage, luminescence; inhibition, % at 10 µM; hit rate 1.2% among 330,000; in the data active = inhibition above about 50%
Target sequence (Q96LD8 whole entry, looked up): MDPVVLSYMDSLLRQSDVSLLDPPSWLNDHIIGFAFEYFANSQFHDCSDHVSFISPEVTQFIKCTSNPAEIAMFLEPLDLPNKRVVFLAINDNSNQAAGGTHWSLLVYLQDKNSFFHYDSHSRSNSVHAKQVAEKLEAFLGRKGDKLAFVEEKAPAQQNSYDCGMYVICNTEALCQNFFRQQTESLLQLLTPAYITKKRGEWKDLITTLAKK
SENP6 block: SENP6 protease inhibition; Q9GZR1; Recombinant SENP6 catalytic domain, aminoluciferin luminescence; inhibition, % at 10 µM; hit rate 1.8% among 330,000;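 active = inhibition above about 50% at the single tested dose, limit read from the data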;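 also: plate controls were DMSO wells with enzyme for no effect and DMSO wells lacking enzyme for full effect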
TRAIL sens C8: caspase-8 TRAIL sensitization; NB7+C8 cells + TRAIL, ATPlite viability luminescence; inhibition (viability loss, TRAIL sensitization), % at 10 µM; hit rate 1% among 360,000; AID 624354;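 active = compounds causing at least 50% loss of cell viability in the single-dose screen, relative to plate controls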
PPC-1+TRAIL kill: kills PPC-1 cancer cells in the presence of TRAIL; PPC-1 cells + TRAIL, ATPLite viability luminescence; cell killing (% activity), % at 4 µM or 5 µM; hit rate 0.41% among 220,000;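 active = cell killing above 50% in the first pass at 4 µM, then a duplicate retest at 5 µM averaging 50% or more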;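 also: plate controls were cells with TRAIL plus DMSO for no effect and medium-only wells lacking cells for full effect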
SENP7 inh: blocks the human protease SENP7; recombinant SENP7, Z-RLRGG-aminoluciferin luminescence, 40 min; inhibition, % at 5 µM; hit rate 1.5% among 330,000; AID 434973;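 active = inhibition above about 50% at the single test dose, limit read from the data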;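 also: plate controls were DMSO with enzyme for no effect and no enzyme buffer wells for full effect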
Target sequence (Q9BQF6 706-1050 limits assumed): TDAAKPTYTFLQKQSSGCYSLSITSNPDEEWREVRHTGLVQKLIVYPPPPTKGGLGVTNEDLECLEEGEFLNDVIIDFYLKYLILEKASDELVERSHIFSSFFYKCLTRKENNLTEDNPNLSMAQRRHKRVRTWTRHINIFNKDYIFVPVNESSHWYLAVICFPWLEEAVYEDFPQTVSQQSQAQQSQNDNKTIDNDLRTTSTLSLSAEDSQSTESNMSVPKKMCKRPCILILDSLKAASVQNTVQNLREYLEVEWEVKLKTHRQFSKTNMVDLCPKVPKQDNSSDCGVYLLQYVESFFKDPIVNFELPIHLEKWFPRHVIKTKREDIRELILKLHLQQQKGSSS
SENP8 block-2: SENP8 (human) protease inhibition | Q96LD8 | recombinant SENP8, Nedd8 substrate fluorescence | inhibition, % at 20 µM | hit rate 0.64% among 360,000 | AID 602440; in the data active = inhibition mostly above about 40%, no sharp cut-off; inactive = mostly below about 27%
SENP8 confirm: human SENP8 inhibition, confirmed | shares compounds with SENP7 inh | Recombinant SENP8, Z-RLRGG-aminoluciferin luminescence, 60 min | inhibition, % at 12.5 µM | hit rate 40% among 6,200 | AID 488912;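 active = mean inhibition across replicates above about 50%, limit read from the data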
SENP6 conf: confirmation of human SENP6 protease inhibitors; AID 488915; hit rate 58% among 6,200; recombinant SENP6, Z-RLRGG-aminoluciferin luminescence; shares compounds with SENP7 inh; inhibition, % at 12.5 µM
SENP7 conf: human SENP7 inhibition, confirmed; shares compounds with SENP7 inh; recombinant SENP7, Z-RLRGG-aminoluciferin luminescence, 40 min; inhibition, % at 12.5 µM; hit rate 69% among 6,200
Casp3 select: inhibits human caspase-3 in SENP selectivity test. shares compounds with SENP7 inh. hit rate 60% among 6,200. inhibition, % at 12.5 µM. purified caspase-3, Z-DEVD-aminoluciferin luminescence, 60 min;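 active = mean inhibition above about 50%, limit read from the data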;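 also: plate controls were enzyme with DMSO for no effect and wells without caspase-3 for full effect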
Luc interf: counter-screen for SENP inhibitors: luminescence interference; shares compounds with SENP7 inh; Pre-incubated SENP8/Z-RLRGG-aminoluciferin, luciferase luminescence interference; inhibition, % at 12.5 µM; hit rate 39% among 6,200; AID 488919;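 active = mean inhibition above about 50% when retested at one dose, limit read from the data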;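 also: plate controls were DMSO wells with completed reaction for no effect and substrate without enzyme for full effect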
The depositor's hits bear a star. An excerpt weighted towards active compounds, which were near 3% of everything screened.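 The calls were made as follows, unless noted: active = mean inhibition above about 50% in the one-dose retest (limit read from the data); inactive = the rest.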

For Cc1ccccc1-c1nc(-c2ccc(Br)o2)no1 the results were SENP8 block-1 58*, SENP6 block 72*, TRAIL sens C8 14, SENP7 inh 67*, SENP8 block-2 14, SENP8 confirm 22, SENP6 conf 64*, SENP7 conf 86*, Casp3 select 45 and Luc interf 38.
`NS(=O)(=O)c1ccc(NC(=O)COC(=O)CN2C(=O)C3CC=CCC3C2=O)cc1` (stereo unspecified) gave SENP8 block-1 -2, SENP6 block -12, TRAIL sens C8 -5, SENP7 inh 6 and SENP8 block-2 2.
Screening CC(C)OCCCNC(=O)c1cc2c(s1)CS(=O)(=O)C2 returned SENP8 block-1 0, SENP6 block 4, TRAIL sens C8 5, PPC-1+TRAIL kill 15, SENP7 inh 98*, SENP8 block-2 8, SENP8 confirm 7, SENP6 conf 8, SENP7 conf 5, Casp3 select 1 and Luc interf 1.
COc1ccc(NS(=O)(=O)c2cccc(C(=O)N3CCCC3)c2)cc1 was read as SENP8 block-1 -4, SENP6 block -9, TRAIL sens C8 5, SENP7 inh -17 and SENP8 block-2 20.
`Cc1ccc2c(c1)COc1c3ccc(C(=O)N4CCOCC4)cc3nn1-2` gave SENP8 block-1 43, SENP6 block 71*, TRAIL sens C8 27, PPC-1+TRAIL kill 18, SENP7 inh 69*, SENP8 block-2 -325, SENP8 confirm 72*, SENP6 conf 69*, SENP7 conf 90*, Casp3 select 88* and Luc interf 76*.
Screening O=C(COc1ccc(S(=O)(=O)NCc2ccccc2)cc1)NCc1cccnc1 returned SENP8 block-1 -2, SENP6 block 2, TRAIL sens C8 -23, SENP7 inh 9 and SENP8 block-2 10.
COc1ccc(C(=O)Nc2ccccc2C(=O)N/N=C/c2cccc3ccccc23)cc1 was read as SENP8 block-1 4, SENP6 block 60*, TRAIL sens C8 95*, PPC-1+TRAIL kill 90*, SENP7 inh 63*, SENP8 block-2 -30, SENP8 confirm -11, SENP6 conf 22, SENP7 conf 42, Casp3 select 45 and Luc interf 2.
Screening CCCNCc1nnc(-c2ccccc2Cl)o1 returned SENP8 block-1 -4, SENP6 block -17, TRAIL sens C8 15, PPC-1+TRAIL kill -12, SENP7 inh -5 and SENP8 block-2 8.
`C/C(=N\NC(=O)c1cc(C)nc2ccccc12)c1ccco1` gave SENP8 block-1 1, SENP6 block -1, TRAIL sens C8 -4, PPC-1+TRAIL kill 18, SENP7 inh -7 and SENP8 block-2 9.
Screening CN(C(=O)Nc1cccc([N+](=O)[O-])c1)c1ccccc1 returned TRAIL sens C8 -15 and SENP8 block-2 19.
C=CCNc1nc(-c2ccc(Cl)cc2)cs1 was read as SENP8 block-1 80*, SENP6 block 91*, TRAIL sens C8 23, PPC-1+TRAIL kill 12, SENP7 inh 75*, SENP8 block-2 34, SENP8 confirm 44, SENP6 conf 90*, SENP7 conf 100*, Casp3 select 75* and Luc interf 91*.
Screening O=C1CN(c2nc(-c3ccccc3)c3cc(Cl)ccc3n2)c2ccccc2N1 returned SENP8 block-1 -5, SENP6 block 2, TRAIL sens C8 21, PPC-1+TRAIL kill 14, SENP7 inh 4 and SENP8 block-2 6.
For COc1ccccc1NC(=O)N(C)C[C@H]1Oc2ncc(Br)cc2C(=O)N([C@H](C)CO)C[C@H]1C the results were TRAIL sens C8 -8 and SENP8 block-2 8.
`CC1=NN(c2ccccc2)C(=O)C1N=Nc1ccc(C)cc1` (stereo unspecified) gave SENP8 block-1 -2, SENP6 block 4, PPC-1+TRAIL kill -4 and SENP7 inh 3.
c1cc2nnnn2nc1N1CCCCC1 was read as SENP8 block-1 5, SENP6 block 1, TRAIL sens C8 -9, PPC-1+TRAIL kill 1, SENP7 inh 58*, SENP8 block-2 5, SENP8 confirm 8, SENP6 conf 6, SENP7 conf -3, Casp3 select -6 and Luc interf -8.
Screening Cc1ccccc1Nc1nnc(SCC2CCCCO2)s1 (stereo unspecified) returned SENP8 block-1 77*, SENP6 block 90*, TRAIL sens C8 41, PPC-1+TRAIL kill 40, SENP7 inh 87*, SENP8 block-2 8, SENP8 confirm 81*, SENP6 conf 82*, SENP7 conf 97*, Casp3 select 88* and Luc interf 77*.
Cc1nc2nc(-c3ccccc3)cc(=O)n2[nH]1 was read as SENP8 block-1 36, SENP6 block 3, TRAIL sens C8 32, PPC-1+TRAIL kill 34, SENP7 inh 55*, SENP8 block-2 3, SENP8 confirm 57*, SENP6 conf 52*, SENP7 conf 84*, Casp3 select 85* and Luc interf 66*.
O=C(Cc1ccc(OCc2ccccc2)cc1)NCc1ccc2c(c1)OCO2 was read as TRAIL sens C8 11 and SENP8 block-2 7.
Screening Cc1ccc(S(=O)(=O)NCC(=O)N(CC2CCCO2)C(C(=O)NCC2CCCO2)C(C)C)cc1 (stereo unspecified) returned SENP8 block-1 5, SENP6 block -14, TRAIL sens C8 -8, SENP7 inh 4 and SENP8 block-2 5.
Screening O=C(CNc1cccc2ccccc12)N/N=C/c1ccccn1 returned SENP8 block-1 71*, SENP6 block 83*, TRAIL sens C8 -20, PPC-1+TRAIL kill 0, SENP7 inh 29, SENP8 block-2 -39, SENP8 confirm 14, SENP6 conf 15, SENP7 conf 6, Casp3 select -2 and Luc interf 0.
Screening CC(=O)NCc1ccc(-c2csc(-c3cccs3)n2)cc1 returned SENP8 block-1 36, SENP6 block 62*, TRAIL sens C8 16, SENP7 inh 40, SENP8 block-2 -67, SENP8 confirm 48, SENP6 conf 43, SENP7 conf 73*, Casp3 select 35 and Luc interf 57*.
